PubChem BioAssay AID1440 (NMMLSC, 2008)
Among all 220,000 compounds or so, fewer than 10 were called active. Another 92% or so got no clear call; they are omitted. The rule behind the calls is not given here. The list is a sample of the results.

biological target: Guanine nucleotide-binding protein G(o) subunit alpha (Homo sapiens) + Regulator of G-protein signaling 19 (Homo sapiens) (UniProt P09471+P49795); experiment: modulators of human RGS19-Gαo interaction – biochemical, multiplexed bead flow cytometry (AID 1440); conditions: RGS19-Galphao binding, at 10 µM;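 note: fluorescent Galpha o activated by aluminum fluoride binding bead-coupled RGS19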
Sequence (P09471 whole entry, looked up): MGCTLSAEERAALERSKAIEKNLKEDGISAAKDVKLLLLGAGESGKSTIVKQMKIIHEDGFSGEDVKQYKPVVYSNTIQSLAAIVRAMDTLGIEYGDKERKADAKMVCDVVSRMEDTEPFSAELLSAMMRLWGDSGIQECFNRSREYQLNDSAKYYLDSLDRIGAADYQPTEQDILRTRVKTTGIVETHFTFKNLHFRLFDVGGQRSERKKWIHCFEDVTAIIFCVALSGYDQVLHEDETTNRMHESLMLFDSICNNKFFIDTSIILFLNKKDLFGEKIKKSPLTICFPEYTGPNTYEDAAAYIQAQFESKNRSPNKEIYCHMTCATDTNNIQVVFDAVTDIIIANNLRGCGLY
Sequence (P49795 whole entry, looked up): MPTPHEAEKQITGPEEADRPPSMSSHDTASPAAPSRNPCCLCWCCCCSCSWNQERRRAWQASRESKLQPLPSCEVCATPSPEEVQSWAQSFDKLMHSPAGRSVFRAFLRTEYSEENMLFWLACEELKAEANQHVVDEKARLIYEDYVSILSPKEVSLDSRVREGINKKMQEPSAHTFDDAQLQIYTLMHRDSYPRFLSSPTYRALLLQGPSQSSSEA

| SMILES | binding response (% of control) |
| --- | --- |
| COc1ccc(C(=O)CN(C(=O)c2ccc(Cl)cc2)N2C(=O)C3CCCCC3C2=O)cc1 (stereo unspecified) | 103% |
| Cc1c(NC(=O)CSc2nc3c(cnn3-c3ccccc3)c(=O)[nH]2)c(=O)n(-c2ccccc2)n1C | 125% |
| CC(C)CC1=C/C(=C/c2ccc(-c3ccccc3)o2)C(=O)O1 | 71.1% |
| Cc1ccc(Cl)c(OCCN2CCCC(C)C2)c1 (stereo unspecified) | 118% |
| Cc1cc(=O)n2[nH]c(SCc3ccccc3)nc2n1 | 102% |
| O=C(c1ccccc1F)N1CCN(c2ccccc2)CC1 | 64.3% |
| Cn1cc(CN(CCCN2CCOCC2)C(=S)Nc2cccc(Cl)c2)c2ccccc21 | -17% |
| COC(=O)c1cc(OC)c(OC)cc1NC(=S)N1CCCC(CO)C1 (stereo unspecified) | 98.1% |
| Cc1ccc(NC(=O)N(Cc2ccco2)Cc2cc3cc(C)cc(C)c3nc2Cl)cc1 | 92.8% |
| CCOc1ccc(-c2nnc(N)o2)cc1 | 71.8% |
| CC(=O)Nc1ccc(NC(=O)Oc2ccccc2)cc1 | 99.1% |
| CCOC(=O)c1c(C)n(-c2ccc(OC)cc2)c2c(C/C(C)=N/O)c(Br)c(OC)c(O)c12 | 120% |
| COc1cccc(C2=CC(c3ccc(OC)c(OC)c3OC)n3nnnc3N2)c1 (stereo unspecified) | 102% |
| O=Nc1c(O)n(Cc2ccc(Cl)c(Cl)c2)c2ccccc12 | 70.4% |
| CCOC(=O)c1nnc(-c2cccs2)nc1NC(C)C | 220% |
| CCOC(=O)c1nnn(-c2nc(OC)nc(N3CCCCC3)n2)c1-c1ccccc1 | 69.6% |
| O=C(c1cnccn1)N(Cc1cccs1)C1(C(=O)NC2CCCCC2)CCCCC1 | -941% |
| COc1ccc(Br)cc1-c1noc(-c2ccncc2)n1 | 92.5% |
| Cc1ccc(C(=O)NC(=S)N2CCN(C)CC2)cc1 | 97.8% |

| SMILES | binding response (% of control) |
| --- | --- |
| CC(=O)c1nc2ccccc2n1S(=O)(=O)c1ccc(C)cc1 | 97.2% |
| Clc1ccc(/C=N/N2CCN(Cc3ccccc3Cl)CC2)cc1 | 100% |
| COc1ccc(N2CCN(C(=O)CSc3nnnn3-c3ccc4c(c3)OCCO4)CC2)cc1 | 94.7% |
| COc1ccc(N(C(=O)Cn2nnc3ccccc32)C(C(=O)NCc2ccco2)c2cccnc2)cc1 (stereo unspecified) | 110% |
| CC(C)(C)OC(=O)N1CCOCCOCCNCCOCCOCC1 | 98.6% |
| CN=C(Nc1cc(C)nn1-c1ccccc1)c1ccccc1 | 113% |
| COCCCNC(=O)c1ccc(NS(C)(=O)=O)cc1 | 96.8% |
| Cc1ccc(CNCC2CCCO2)o1 (stereo unspecified) | 96.8% |
| COc1ccc2c(c1)c(C(=O)CNc1nc(C)cs1)c(C)n2C | 44.3% |
| FC(F)Oc1ccc(-c2c[n+]3c(n2-c2ccccc2)CCCCC3)cc1 | 256% |
| Cc1nn(Cc2ccc(F)cc2)c(C)c1NC(=O)c1cnn2cccnc12 | 109% |
| CC1=C(C(N)=O)C(c2cccc(OCc3ccccc3)c2)n2nnnc2N1 (stereo unspecified) | 91.9% |
| Cc1ccc(Cl)cc1N(Cc1ccc(C(=O)NCc2cccnc2)cc1)S(=O)(=O)c1ccccc1 | 98.3% |
| CCCCCOc1ccc(NC(=O)CCCC(=O)O)cc1 | 81.9% |
| C#CCn1cnc2c(cnn2-c2ccc(C)c(C)c2)c1=O | 106% |
| COc1ccc(C(=O)CSc2nc3ncccc3[nH]2)cc1OC | 52.5% |
| CCn1cc(C(=O)NCC2CCCO2)c2cc(OC)c(OC)cc2c1=O (stereo unspecified) | 103% |
| Cc1cc(C)nc(SCC(=O)N2CCC(C(N)=O)CC2)n1 | 105% |
| CCC(=O)N1CCc2cc(S(=O)(=O)NC(Cc3ccccc3)C(=O)Nc3nccs3)ccc21 (stereo unspecified) | -46.3% |

| SMILES | binding response (% of control) |
| --- | --- |
| O=c1[nH]c2cc3c(cc2cc1CN(Cc1ccc2c(c1)OCO2)Cc1nnnn1CC1CCCO1)OCO3 (stereo unspecified) | 90.7% |
| Cc1ccc(/C=C2\CCCC3=C2NC(=S)NC3c2ccc(C)cc2)cc1 (stereo unspecified) | 203% |
| C=CCn1c2ccccc2c2nnc(SCN3C(=O)c4ccccc4C3=O)nc21 | 77.7% |
| CCCC(C)NC(=O)Cc1ccccc1[N+](=O)[O-] (stereo unspecified) | 110% |
| O=C(CN1CCSCC1)N1CCc2[nH]c3ccc(Br)cc3c2C1 | 66.9% |
| CCc1ccc(OCC(=O)Nc2cc(S(=O)(=O)CC)ccc2O)cc1 | 89.9% |
| Cc1ccc(NC(CC(=O)c2ccccc2)c2ccc(F)cc2)cc1 (stereo unspecified) | 100% |
| O=C1COc2ccc(C(=O)NCc3ccc4c(c3)OCO4)cc2N1 | 104% |
| CC(NC(=O)C(=O)NN=C1CCCCCCCCCCC1)c1ccccc1 (stereo unspecified) | 101% |
| COc1ccc(-c2nn[nH]n2)cc1OC | 116% |
| O=C(CN1CCOCC1)Nc1ncc(Cc2ccccc2Cl)s1 | 108% |
| Clc1ccc(-c2nn3c(C4COc5ccccc5O4)nnc3s2)cc1 (stereo unspecified) | 17.6% |
| C/C(CC(=O)Nc1cccc(Cl)c1C)=N\NC(=O)C(=O)NCC(C)C | 105% |
| COC(=O)CNC(=O)COC(=O)c1ccc(OC)c([N+](=O)[O-])c1 | 98.3% |
| CCN1CCN(C(c2cccs2)C(C)NC(=O)c2c(F)cccc2F)CC1 (stereo unspecified) | 114% |
| BrC(/C=C\c1ccccc1)=N/Nc1nc(N2CCOCC2)nc(N2CCOCC2)n1 | 98.4% |
| O=C(c1ccccc1NS(=O)(=O)c1ccc(Br)s1)N1CCCC1 | 102% |
| Cc1cc(C)c(C#N)c(SCC(=O)N2CCCCC2)n1 | 91.6% |
